# Source: PubChem BioAssay (Tox21)
# Values without a mark were called inactive. Inconclusive results are not listed. Entries that show only a call come without a potency. Calls of active or inactive are those of the source. Unless noted, calls follow the shape of the dose curve; as a rule, active = well fitted curve in the direction sought with a large enough effect in the repeat runs; inconclusive = weak or mixed curves; inactive = no such curve, though single readings can be large; an effect the other way counts as inactive or inconclusive.
# Assays:
# [1] = qHTS assay to identify small molecule agonists of H2AX (AID 1224845; active = well fitted activation curve with a large enough effect in the signal ratio in the repeat runs, not every such curve was filed as active; the % refers to the signal ratio)
# In short: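 Phospho-H2AX Ser139 measured by HTRF (ex 320 nm; em 665 and 620 nm) after 24 hr antibody incubation. Compounds, 15 concentrations, 0.76% DMSO, were applied to CHO-K1 cells for 3hr at 37C before lysis.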
# [2] = qHTS assay to identify small molecule agonists of the hypoxia (HIF-1) signaling pathway (AID 1224846; active = well fitted activation curve with a large enough effect in the signal ratio in the repeat runs, not every such curve was filed as active; the % refers to the signal ratio)
# In short: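 A low-serum medium (0.5% dialyzed FBS) holding 2,000 HRE-bla ME-180 cells per well is preincubated for 5 hrs, dosed with compounds by pintool, and kept a further 17 hrs at 37C, 5% CO2 before CCF4-AM FRET detection of beta-lactamase.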
# [3] = qHTS assay to identify small molecule agonists of H2AX - cell viability counter screen (AID 1224847; calls by dose curve;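 also: wild-type CHO-K1 cells; top concentration of the series differs between compounds; nearly all actives have a fitted effect of over 30% in size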)
# In short: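 Cells plated first: CHO-K1, 1000 per well in 10% FBS medium, incubated overnight at 37C. Then 15-point compound titration added (final DMSO 0.76%) for 3 hr. Finally CellTiter-Glo added and luminescence read.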
# [4] = qHTS RealTime-Glo MT Cell Viability Assay in HepG2 cells - 24 hour (AID 1224867); also: nearly all actives have a fitted effect of over 50% in size
# In short: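 Cells + NanoLuc/prosubstrate dispensed (600 cells/well) → 5 h at 37 C/5% CO2 → compounds in DMSO transferred → 40 h incubation at 37 C, luminescence read at 0, 8, 16, 24, 32, 40 h.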
# [5] = qHTS RealTime-Glo MT Cell Viability Assay in HEK293 cells - 32 hour (AID 1224868); also: top concentration of the series differs between compounds; nearly all actives have a fitted effect of over 50% in size
# In short: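 Tox21 10K qHTS, HEK293, 600 cells/well, RealTime-Glo reagent co-dispensed with cells; 5 h preincubation, compound by pintool, 37 C, luminescence at 0–40 h.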
# [6] = A CellTox Green Cytotoxicity Assay to monitor cytotoxicity in HEK293 cells - 0 hour (AID 1224869); also: nearly all actives have a fitted effect of over 50% in size
# In short: (§1)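 Fluorescence intensity, read at 0, 8, 16, 24, 32 and 40 h of compound treatment, reflected dye binding to DNA of dead HEK293 cells; compounds (23 nL, DMSO) were added 5 h after plating cells with reagent.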
# [7] = qHTS RealTime-Glo MT Cell Viability Assay in HepG2 cells - 40 hour (AID 1224870); also: nearly all actives have a fitted effect of over 50% in size
# In short: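 Real-time viability: cells seeded at 600 per well together with NanoLuc and cell-permeant prosubstrate, compounds added after 5 h incubation. Luminescence tracked at 0, 8, 16, 24, 32 and 40 h of exposure.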
# [8] = A CellTox Green Cytotoxicity Assay to monitor cytotoxicity in HEK293 cells - 40 hour (AID 1224871); also: nearly all actives have a fitted effect of over 45% in size; also: potency is read from the fitted curve at half-maximal effect
# In short: as §1
# [9] = qHTS assay to identify small molecule antagonists of the estrogen related receptor (ERR) signaling pathway from Tox21 library (AID 1224848); also: nearly all actives have a fitted effect of over 50% in size; also: potency is read from the fitted curve at half-maximal effect
# In short: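 Reading was by luminescence 30 min after ONE-Glo addition. Before that, ERR cells at 2,000 per well had rested 6 h at 37 C/5% CO2 and then received pin-tooled compounds in DMSO for 18 h at 37 C.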
# [10] = qHTS assay to identify small molecule agonists of the estrogen related receptor (ERR) signaling pathway from Tox21 library (AID 1224849; calls by dose curve; also: nearly all actives have a fitted effect of over 15% in size); conditions: ERR reporter cell line, ONE-Glo luciferase, 18 h; at 92.4 µM (top of the series) unless noted
# In short: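 Screening used an NTP-provided ERR luciferase cell line. Compounds in DMSO were added 6 h after seeding and left 18 h at 37 C before a 30 min ONE-Glo step and luminescence reading.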
smiles,measurement,setting,value
CCOC(=O)C(=O)CCc1ccccc1,Potency,[1],inactive
same,Potency,[2],inactive
same,Potency,[3],inactive
same,Potency,[4],inactive
same,Potency,[5],inactive
same,Potency,[6],inactive
same,Potency,[7],inactive
same,Potency,[8],inactive
CCC(C)O (configuration not stated),Potency,[1],inactive
same,Potency,[2],inactive
same,Potency,[3],inactive
same,Potency,[9],inactive
same,"activity change, positive = activation",[10],0.0918%
same,Potency,[5],inactive
same,Potency,[6],inactive
same,Potency,[7],inactive
same,Potency,[8],inactive
CCOC(=O)C(O)c1ccccc1 (configuration not stated),Potency,[1],inactive
same,Potency,[2],inactive
same,Potency,[3],inactive
same,Potency,[9],inactive
same,"activity change, positive = activation",[10],3.78% [at 42.5 µM]
same,Potency,[5],inactive
same,Potency,[6],inactive
same,Potency,[7],inactive
same,Potency,[8],inactive
O=C(O)c1ccco1,Potency,[1],inactive
same,Potency,[2],inactive
same,Potency,[3],inactive
same,Potency,[4],inactive
same,Potency,[5],inactive
same,Potency,[6],inactive
same,Potency,[7],inactive
same,Potency,[8],inactive
Cc1ccccc1S(=O)(=O)O,Potency,[1],inactive
same,Potency,[2],inactive
same,Potency,[3],inactive
same,Potency,[4],inactive
same,Potency,[5],inactive
same,Potency,[6],inactive
same,Potency,[7],inactive
same,Potency,[8],inactive
CN(C)C(=O)NC1(c2ccccc2)CCN(CC[C@@]2(c3ccc(F)c(F)c3)CN(C(=O)c3ccccc3)CCO2)CC1,Potency,[1],inactive
same,Potency,[2],inactive
same,Potency,[3],inactive
same,"activity change, positive = activation",[10],-22.6%
same,Potency,[4],inactive
same,Potency,[6],inactive
same,Potency,[7],inactive
same,Potency,[8],inactive
CCCCCCCCO[C@@H]1O[C@H](CO)[C@@H](O)[C@H](O)[C@H]1O,Potency,[1],inactive
same,Potency,[2],inactive
same,Potency,[3],inactive
same,Potency,[4],inactive
same,Potency,[5],inactive
same,Potency,[6],inactive
same,Potency,[7],inactive
same,Potency,[8],inactive
Cc1ncc(CO)c(C=O)c1O,Potency,[1],inactive
same,Potency,[2],inactive
same,Potency,[3],inactive
same,Potency,[9],inactive
same,"activity change, positive = activation",[10],2.22% [at 42.5 µM]
same,Potency,[5],inactive
same,Potency,[6],inactive
same,Potency,[7],inactive
same,Potency,[8],inactive
C[C@@H]1C[C@H]2O[C@@]3(O[C@@H]2C(C)(C)O)[C@H](O)[C@@]2(C)[C@@H]4CC[C@H]5C(C)(C)[C@@H](O[C@@H]6OC[C@@H](O)[C@H](O)[C@H]6O)CC[C@@]56C[C@@]46CC[C@]2(C)[C@@H]13,Potency,[1],inactive
same,Potency,[2],inactive
same,Potency,[3],inactive
same,Potency,[9],inactive
same,"activity change, positive = activation",[10],-12.2% [at 42.5 µM]
same,Potency,[5],inactive
same,Potency,[6],inactive
same,Potency,[7],inactive
same,Potency,[8],inactive
CN1CCC(N(Cc2cccs2)c2ccccc2)CC1,Potency,[1],inactive
same,Potency,[2],inactive
same,Potency,[3],inactive
same,Potency,[9],inactive
same,"activity change, positive = activation",[10],0.685% [at 42.5 µM]
same,Potency,[5],inactive
same,Potency,[7],inactive
same,Potency,[8],19 µM (active)
C=C(C)C(=O)OCC,Potency,[1],inactive
same,Potency,[2],inactive
same,Potency,[3],inactive
same,Potency,[9],inactive
same,"activity change, positive = activation",[10],5.74%
same,Potency,[5],inactive
same,Potency,[6],inactive
same,Potency,[7],inactive
same,Potency,[8],inactive
CCCCC1=NC2(CCCC2)C(=O)N1Cc1ccc(-c2ccccc2-c2nn[nH]n2)cc1,Potency,[1],inactive
same,Potency,[2],inactive
same,Potency,[3],inactive
same,Potency,[4],inactive
same,Potency,[5],inactive
same,Potency,[6],inactive
same,Potency,[7],inactive
same,Potency,[8],inactive
CCCOC(C(=O)OC1CCN(C)CC1)(c1ccccc1)c1ccccc1,Potency,[1],inactive
same,Potency,[2],inactive
same,Potency,[3],inactive
same,"activity change, positive = activation",[10],-25.8% [at 42.5 µM]
same,Potency,[4],inactive
same,Potency,[6],inactive
O=C(O)c1nc(Cl)c(Cl)c(Cl)c1Cl,Potency,[1],inactive
same,Potency,[2],inactive
same,Potency,[3],inactive
same,Potency,[9],inactive
same,"activity change, positive = activation",[10],0.56%
same,Potency,[6],inactive
same,Potency,[7],inactive
same,Potency,[8],inactive
CCC(C)(C)CC,Potency,[1],inactive
same,Potency,[2],inactive
same,Potency,[3],inactive
same,Potency,[9],inactive
same,"activity change, positive = activation",[10],-6.86%
same,Potency,[5],inactive
same,Potency,[6],inactive
same,Potency,[8],inactive
CCC(=O)O[C@]1(C(=O)CCl)[C@@H](C)C[C@H]2[C@@H]3CCC4=CC(=O)C=C[C@]4(C)[C@@]3(F)[C@@H](O)C[C@@]21C,Potency,[1],inactive
same,Potency,[2],inactive
same,Potency,[3],inactive
same,"activity change, positive = activation",[10],-18.7% [at 42.5 µM]
same,Potency,[6],inactive
same,Potency,[8],inactive
C=C1[C@H]2CC[C@@H]3[C@H]2C(C)(C)CCC[C@]13C,Potency,[1],inactive
same,Potency,[2],inactive
same,Potency,[3],inactive
same,Potency,[4],inactive
same,Potency,[5],inactive
same,Potency,[6],inactive
same,Potency,[7],inactive
same,Potency,[8],inactive
CC1(c2ccccc2)OC(C(=O)O)=CC1=O (configuration not stated),Potency,[1],inactive
same,Potency,[2],inactive
same,Potency,[3],inactive
same,Potency,[4],inactive
same,Potency,[5],inactive
same,Potency,[6],inactive
same,Potency,[7],inactive
same,Potency,[8],inactive
CC(=O)[O][Al],Potency,[1],inactive
same,Potency,[2],inactive
same,Potency,[3],inactive
same,Potency,[9],inactive
same,"activity change, positive = activation",[10],0.0434%
same,Potency,[5],inactive
same,Potency,[6],inactive
same,Potency,[7],inactive
same,Potency,[8],inactive
CCc1c(C(=O)NN2CCCCC2)nn(-c2ccc(Cl)cc2Cl)c1-c1ccc(Br)cc1,Potency,[1],inactive
same,Potency,[2],inactive
same,Potency,[3],inactive
same,Potency,[9],1.22 µM (active)
same,"activity change, positive = activation",[10],-62%
same,Potency,[6],inactive
same,Potency,[8],inactive
c1cc(CCCc2ccncc2)ccn1,Potency,[1],inactive
same,Potency,[2],inactive
same,Potency,[3],inactive
same,"activity change, positive = activation",[10],-26.9%
same,Potency,[4],inactive
same,Potency,[5],inactive
same,Potency,[6],inactive
same,Potency,[7],inactive
same,Potency,[8],inactive
Cc1ccc(C(C)OC(=O)C2(C)CCC(C(=O)O)C2(C)C)cc1 (configuration not stated),Potency,[1],inactive
same,Potency,[2],inactive
same,Potency,[3],inactive
same,Potency,[4],inactive
same,Potency,[5],inactive
same,Potency,[6],inactive
same,Potency,[7],inactive
same,Potency,[8],inactive
C/C=C/C(=O)CC,activation (H2AX phosphorylation),[1],-0.233% [at 31.6 µM]
same,activation,[2],-0.782% [at 15.8 µM]
same,"activity change, negative = cytotoxicity",[3],0.284% [at 31.6 µM]
same,"activity change, negative = cytotoxicity",[4],0.602% [at 15.8 µM]
same,"activity change, negative = cytotoxic",[5],1.19% [at 15.8 µM]
same,cytotoxicity,[6],1.29% [at 15.8 µM]
same,"activity change, negative = cytotoxic",[7],1.82% [at 15.8 µM]
CN1Cc2cc(C(=O)N3CCC(C4CCNCC4)CC3)ccc2NC(CC(=O)O)C1=O (configuration not stated),Potency,[1],inactive
same,Potency,[2],inactive
same,Potency,[3],inactive
same,Potency,[9],inactive
same,"activity change, positive = activation",[10],1.47% [at 42.5 µM]
same,Potency,[5],inactive
same,Potency,[6],inactive
same,Potency,[7],inactive
same,Potency,[8],inactive
C=C(C)C(=O)OCCO,Potency,[1],inactive
same,Potency,[2],inactive
same,Potency,[3],inactive
same,Potency,[4],inactive
same,Potency,[5],inactive
same,Potency,[6],inactive
same,Potency,[7],inactive
same,Potency,[8],inactive
